Test systems include SR leukemia; RPMI-8226 leukemia; OVCAR-8 ovarian; OVCAR-5 ovarian; OVCAR-4 ovarian; SK-OV-3 ovarian; IGROV1 ovarian; OVCAR-3 ovarian; HS 578T breast; NCI/ADR-RES ovarian; T-47D breast; BT-549 breast; MDA-MB-435 melanoma; SW-620 colon; MCF7 breast; HCT-116 colon; HCC-2998 colon; KM12 colon.
Assay in all cases: NCI-60 one-dose screen, 48 h (100 = growth as untreated, 0 = no growth, -100 = all killed)
Common to all, as to conditions: 10 µM unless noted

Molecules are shown by their SMILES. The panel holds about 83,000 compounds, 20% with a hit somewhere; the sample as a whole holds those more often.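 Activity criterion: percent growth below 10, measured after cells in 96-well plates were exposed to a single compound concentration for 48 hours.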 Unmarked numbers belong to inactive results. Activity calls are given as the source filed them.

Turning to `CC(=O)C1=C(C)NC(NNC(N)=S)=NC1c1ccccc1` (centres undefined), the growth in the experiment on SR leukemia is 112%; in the experiment with RPMI-8226 leukemia it was 108%; in the experiment with OVCAR-8 ovarian, 107%; in the experiment on OVCAR-5 ovarian, 90%; in the experiment on OVCAR-4 ovarian, 78%; in the experiment on SK-OV-3 ovarian, 104%. Besides, the growth was 77.9% in the experiment on IGROV1 ovarian; 111% in the experiment with OVCAR-3 ovarian; 103% with HS 578T breast; 108% in the experiment on NCI/ADR-RES ovarian; 103% with T-47D breast; 92.2% with BT-549 breast. For the same molecule, the growth in the experiment on MDA-MB-435 melanoma is 99.2%; in the experiment with SW-620 colon, 96.8%; in the experiment on MCF7 breast it was 101%; in the experiment with HCT-116 colon, 94.9%; in the experiment with HCC-2998 colon it was 103%; with KM12 colon, 102%.
For the molecule `N/C(=N\C(N)=N\c1nc2ccccc2s1)c1ccncc1Cl`, the growth was 39.4% in the experiment with SR leukemia; 11.6% with RPMI-8226 leukemia; 49% with OVCAR-8 ovarian; 61.1% in the experiment on OVCAR-5 ovarian; 104% with OVCAR-4 ovarian; 41.8% with SK-OV-3 ovarian. For the same molecule, the growth was 34.2% in the experiment on IGROV1 ovarian; 19.8% in the experiment on OVCAR-3 ovarian; 35.7% with HS 578T breast; 25.2% in the experiment on NCI/ADR-RES ovarian; 55.4% with T-47D breast; 43.8% with BT-549 breast. In addition, the growth is 6.13% (active) in the experiment on MDA-MB-435 melanoma; 24.1% with SW-620 colon; 75.6% with MCF7 breast; 23.3% in the experiment on HCT-116 colon; 76.6% with HCC-2998 colon; 24.1% in the experiment with KM12 colon.
For `O=C(CSc1nnc(-c2ccc(Cl)cc2)n1-c1ccccc1)Nc1ccc(Br)cc1`, the growth in the experiment with SR leukemia was 13.3%; in the experiment on RPMI-8226 leukemia it was 17.5%; in the experiment with OVCAR-8 ovarian it was -27.5% (active); with OVCAR-5 ovarian, 2.37% (active); in the experiment with OVCAR-4 ovarian, -1.23% (active); with SK-OV-3 ovarian, -35.9% (active). The growth was 16.6% in the experiment with IGROV1 ovarian; -24.5% (active) with OVCAR-3 ovarian; 17.8% with HS 578T breast; 12.3% with NCI/ADR-RES ovarian; 8.35% (active) in the experiment on T-47D breast; 36.7% with BT-549 breast. The growth in the experiment with MDA-MB-435 melanoma was 27.2%; with SW-620 colon it was 37.9%; in the experiment on MCF7 breast it was 38.6%; in the experiment with HCT-116 colon, -64.2% (active); with HCC-2998 colon, 77.9%; in the experiment on KM12 colon, 45.4%.
On to `NC(N)=Nc1ccc(Oc2ccc(Nc3ccc(Cl)c(C(F)(F)F)c3)cc2)cc1`, for which the growth was -4.22% (active) with SR leukemia; 41.9% in the experiment with RPMI-8226 leukemia; 55.1% in the experiment with OVCAR-8 ovarian; 66.2% in the experiment on OVCAR-5 ovarian; 52.3% in the experiment on OVCAR-4 ovarian; 89.4% with SK-OV-3 ovarian. For the same molecule, the growth with IGROV1 ovarian was -7.75% (active); with OVCAR-3 ovarian, -21.8% (active); in the experiment with HS 578T breast, 56.1%; in the experiment on NCI/ADR-RES ovarian it was 91.9%; in the experiment on T-47D breast, 41.1%; in the experiment on BT-549 breast, 86.1%. The growth was 40.3% in the experiment on MDA-MB-435 melanoma; 25.6% in the experiment with SW-620 colon; 2.64% (active) in the experiment on MCF7 breast; 11.3% in the experiment on HCT-116 colon; 1.24% (active) with HCC-2998 colon; 5.94% (active) in the experiment with KM12 colon.
For `CCCn1cnc2c(c1=N)C(c1ccc(Cl)cc1)c1sc3c(C)cccc3c1O2` (centres undefined), the growth in the experiment on SR leukemia is 12.6%; with RPMI-8226 leukemia, 1.37% (active); with OVCAR-8 ovarian, 23.5%; with OVCAR-5 ovarian, 34.2%; with OVCAR-4 ovarian, 89.2%; in the experiment with SK-OV-3 ovarian, 44.2%. For the same molecule, the growth in the experiment with IGROV1 ovarian was 23.7%; with OVCAR-3 ovarian, 2.26% (active); in the experiment on HS 578T breast, 15.4%; in the experiment on NCI/ADR-RES ovarian it was 7.18% (active); in the experiment with T-47D breast, 45.9%; with BT-549 breast, 18%. For the same molecule, the growth in the experiment with MDA-MB-435 melanoma was -40% (active); with SW-620 colon it was 25.8%; with MCF7 breast, 17.4%; with HCT-116 colon it was 9.34% (active); in the experiment with HCC-2998 colon, 15.3%; with KM12 colon, 10.9%.
As to `NS(=O)(=O)c1ccc(-n2cc(CN3CCCCC3)nn2)cc1`, the growth with SR leukemia is 93.7%; in the experiment on RPMI-8226 leukemia it was 107%; with OVCAR-8 ovarian, 105%; with OVCAR-5 ovarian, 105%; in the experiment on OVCAR-4 ovarian, 105%; in the experiment with SK-OV-3 ovarian it was 122%. Besides, the growth in the experiment on IGROV1 ovarian is 104%; with OVCAR-3 ovarian it was 113%; in the experiment with HS 578T breast, 100%; with NCI/ADR-RES ovarian it was 109%; with T-47D breast, 110%; in the experiment with BT-549 breast, 108%. Moreover, the growth in the experiment on MDA-MB-435 melanoma was 106%; in the experiment on SW-620 colon, 106%; in the experiment on MCF7 breast, 96.9%; in the experiment with HCT-116 colon, 107%; in the experiment with HCC-2998 colon it was 106%; with KM12 colon, 95.3%.
For the molecule `CC/C(=C/c1cc(OC)ccc1O)c1ccc2cc(OC)ccc2[o+]1`, the growth with SR leukemia is 18.3%; in the experiment on RPMI-8226 leukemia, 79.4%; with OVCAR-8 ovarian it was 87.1%; in the experiment on OVCAR-5 ovarian, 82.8%; with OVCAR-4 ovarian, 89.8%; in the experiment on SK-OV-3 ovarian it was 60.2%. Moreover, the growth was 55.1% with IGROV1 ovarian; 20.7% with OVCAR-3 ovarian; 63.4% in the experiment with HS 578T breast; 33.5% in the experiment on NCI/ADR-RES ovarian; 52.9% with T-47D breast; 51.5% in the experiment with BT-549 breast. For the same molecule, the growth in the experiment with MDA-MB-435 melanoma was -28.3% (active); with SW-620 colon it was 33.2%; in the experiment on MCF7 breast, 16.6%; in the experiment with HCT-116 colon it was 26.8%; with HCC-2998 colon it was 81.8%; in the experiment with KM12 colon, 46.1%.
Turning to `CCCSc1nc(Nc2ccc(/C(C)=N\NC(N)=S)cc2)c(C#N)c(-c2ccccc2)n1`, the growth in the experiment with SR leukemia is 57.1%; in the experiment with RPMI-8226 leukemia it was 67.5%; in the experiment on OVCAR-8 ovarian, 56%; with OVCAR-5 ovarian, 85.5%; in the experiment with OVCAR-4 ovarian, 58.7%; in the experiment on SK-OV-3 ovarian it was 125%. In addition, the growth in the experiment on IGROV1 ovarian was 86.9%; in the experiment on OVCAR-3 ovarian it was 31.4%; in the experiment on HS 578T breast it was 62.5%; in the experiment with NCI/ADR-RES ovarian it was 53.5%; in the experiment with T-47D breast, 63.4%; with BT-549 breast, 88.5%. Moreover, the growth was 87.5% in the experiment on MDA-MB-435 melanoma; 84.1% in the experiment with SW-620 colon; 47.9% in the experiment with MCF7 breast; 49% in the experiment with HCT-116 colon; 89.5% with HCC-2998 colon; 54.9% in the experiment on KM12 colon.

Source of the values: PubChem BioAssay (NCI).
